According to PubChem BioAssay (NCATS):
Results filed as inconclusive are left out. Activity calls are given as the source filed them. Unless noted, calls follow the shape of the full dose curve.

Key:
[1] = qHTS for Inhibitors of the Functional Ribonucleoprotein Complex (vRNP) of Lassa (LASV) Arenavirus: LASV Primary Screen - GLuc reporter signal (AID 1347082; calls by dose curve; tested in HEK293 reporter line; also: nearly all actives have a fitted effect of over 60% in size)
[2] = qHTS for Inhibitors of the Functional Ribonucleoprotein Complex (vRNP) of Lassa (LASV) Arenavirus: Viability assay - alamar blue signal for LASV Primary Screen (AID 1347083; calls by dose curve; tested in HEK293 reporter line; also: nearly all actives have a fitted effect of over 80% in size)
[3] = qHTS for Inhibitors of the Functional Ribonucleoprotein Complex (vRNP) of Lymphocytic Choriomeningitis Arenaviruses (LCMV): Viability assay - alamar blue signal for LCMV Primary Screen (AID 1347085; calls by dose curve; tested in HEK293 reporter line; also: nearly all actives have a fitted effect of over 80% in size)
[4] = biological target: Nucleoprotein (Lymphocytic choriomeningitis virus (strain Armstrong)) (UniProt P09992); test: qHTS for Inhibitors of the Functional Ribonucleoprotein Complex (vRNP) of Lymphocytic Choriomeningitis Arenaviruses (LCMV): LCMV Primary Screen - GLuc reporter signal (AID 1347086); also: nearly all actives have a fitted effect of over 70% in size
Sequence of Nucleoprotein (Lymphocytic choriomeningitis virus (strain Armstrong)) (P09992 whole entry, looked up): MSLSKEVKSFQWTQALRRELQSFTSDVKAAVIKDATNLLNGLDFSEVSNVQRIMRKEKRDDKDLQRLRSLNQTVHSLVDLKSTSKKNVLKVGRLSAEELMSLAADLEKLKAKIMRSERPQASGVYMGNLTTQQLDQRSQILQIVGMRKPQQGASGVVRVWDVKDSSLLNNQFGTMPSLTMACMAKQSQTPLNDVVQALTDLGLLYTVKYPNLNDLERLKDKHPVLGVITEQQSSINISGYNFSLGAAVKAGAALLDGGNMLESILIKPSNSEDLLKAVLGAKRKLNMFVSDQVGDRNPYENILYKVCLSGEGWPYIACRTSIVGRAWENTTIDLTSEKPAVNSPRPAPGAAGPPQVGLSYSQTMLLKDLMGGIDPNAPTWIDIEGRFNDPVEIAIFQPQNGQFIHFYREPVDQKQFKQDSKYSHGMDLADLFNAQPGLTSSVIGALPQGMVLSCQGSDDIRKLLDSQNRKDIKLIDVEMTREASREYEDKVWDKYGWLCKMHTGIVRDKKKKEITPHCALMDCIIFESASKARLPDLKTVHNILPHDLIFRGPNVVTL

Measured: Potency
Also: series mostly up to about 57 µM.

O=C(CO)c1c[nH]c2ccccc12
inactive: all assays above

C=C1[C@H](n2cnc3c(=O)[nH]c(N)nc32)C[C@H](O)[C@H]1CO
inactive: all assays above

SC1CCCC1
inactive: all assays above

COc1cc2ccc(=O)oc2c(O)c1O
inactive: all assays above

O=C(NC(Cc1ccccc1)C(=O)O)c1ccccc1 (stereo not given)
inactive: all assays above

CN(CC=CC#CC(C)(C)C)Cc1cccc2ccccc12
inactive: all assays above

O=C1N[C@@H](Cc2c[nH]c3ccccc23)C(=O)N[C@H]1Cc1ccccc1
inactive: all assays above

COc1cc(=O)n(C)c2c(OCC3OC(C)(C)OC3(C)C)cccc12 (stereo not given)
inactive: all assays above

CC1=C(/C=C/C(C)=C/C=C/C(C)=C/C=C/C=C(C)/C=C/C=C(\C)C=O)C(C)(C)CCC1
inactive: all assays above

COc1ccc2[nH]cc(CCO)c2c1
inactive: all assays above

COc1cc2c(cc1O)[C@@H]1Cc3cc(OC)c(OC)cc3C(C2)N1C
inactive: all assays above

OC[C@H]1O[C@@H](O[C@H]2[C@@H](O)[C@@](O)(CO)O[C@@H]2CO)[C@H](O)[C@@H](O)[C@@H]1O
inactive: all assays above

C=CC(C)(CCC=C(C)C)OC(=O)CC (stereo not given)
inactive: all assays above

CCCCCCCCCCC(C)=O
inactive: all assays above

CSC(=S)NCc1c[nH]c2ccccc12
inactive: all assays above

CCCC1CCC(=O)O1 (stereo not given)
inactive: all assays above

C=CCc1ccc(O)c(-c2cc(CC=C)ccc2O)c1
inactive: all assays above

CCC(=O)OCC(=O)[C@@]1(OC(=O)CC)[C@@H](C)C[C@@H]2[C@H]3CCC4=CC(=O)C=C[C@]4(C)[C@@]3(F)[C@@H](O)C[C@@]21C
inactive: all assays above

C/C=C(\C)C(=O)O[C@H]1C[C@@]2(C)CCC(C(C)C)C2(O)CC[C@@]1(C)O (stereo not given in full)
inactive: all assays above

C[C@@H]1C[C@H]2[C@@H]3C[C@H](F)C4=CC(=O)C=C[C@@]4(C)[C@]3(F)[C@H](O)C[C@]2(C)[C@@]1(O)C(=O)CO
inactive: all assays above

C/C=C(/C)C(=O)O[C@@H]1c2c(ccc3ccc(=O)oc23)O[C@@H]1C(C)(C)OC(C)=O
inactive: all assays above

CC/C=C\CCOC(=O)CCCCC
inactive: all assays above

C=CC[C@]12C=C(OC)C(=O)C=C1O[C@@H](c1ccc3c(c1)OCO3)[C@H]2C
inactive: all assays above

CC(C)C/C=C(\C=O)c1ccccc1
inactive: all assays above

C=C[C@@H](C1=CC(=O)C(OC)=C(OC)C1=O)c1ccccc1
inactive: all assays above

CC1(C)C[C@H](O)[C@]2(CO)[C@H](O)C[C@]3(C)C(=CCC4[C@@]5(C)CC[C@H](O)C(C)(C)C5CC[C@]43C)[C@@H]2C1 (stereo not given in full)
inactive: all assays above

OCc1ccccc1O[C@@H]1O[C@H](CO)[C@H](O)[C@H](O)[C@H]1O
inactive: all assays above

NC(=O)NCCCC(=O)O
inactive: all assays above

CC(=O)O[C@H]1C(=O)[C@@]2(C)C([C@H](OC(=O)c3ccccc3)[C@]3(O)C[C@H](OC(=O)[C@H](O)[C@@H](NC(=O)c4ccccc4)c4ccccc4)C(C)=C1C3(C)C)[C@]1(OC(C)=O)CO[C@@H]1C[C@H]2O (stereo not given in full)
inactive: all assays above

COc1c2c(cc3oc(C)cc(=O)c13)OC(C(C)(C)OC1OC(CO)C(O)C(O)C1O)C2 (stereo not given)
inactive: all assays above
